The list is not random: actives were taken first. Their share in the collection is about 2.8%.
PP5 primary = PP5 phosphatase inhibitors, primary screen, biochemical, fluorescence. Serine/threonine-protein phosphatase 5 (Homo sapiens), P53041. purified PP5c, OMFP substrate fluorescence. inhibition, % at 6.7 µM. 0.18% of 320,000 active. AID 1987, 2009;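 active means inhibition above the campaign's mean inhibition across all tested compounds plus 3 SD, cut at about 9.5% in these data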
Target sequence (P53041 whole entry, looked up): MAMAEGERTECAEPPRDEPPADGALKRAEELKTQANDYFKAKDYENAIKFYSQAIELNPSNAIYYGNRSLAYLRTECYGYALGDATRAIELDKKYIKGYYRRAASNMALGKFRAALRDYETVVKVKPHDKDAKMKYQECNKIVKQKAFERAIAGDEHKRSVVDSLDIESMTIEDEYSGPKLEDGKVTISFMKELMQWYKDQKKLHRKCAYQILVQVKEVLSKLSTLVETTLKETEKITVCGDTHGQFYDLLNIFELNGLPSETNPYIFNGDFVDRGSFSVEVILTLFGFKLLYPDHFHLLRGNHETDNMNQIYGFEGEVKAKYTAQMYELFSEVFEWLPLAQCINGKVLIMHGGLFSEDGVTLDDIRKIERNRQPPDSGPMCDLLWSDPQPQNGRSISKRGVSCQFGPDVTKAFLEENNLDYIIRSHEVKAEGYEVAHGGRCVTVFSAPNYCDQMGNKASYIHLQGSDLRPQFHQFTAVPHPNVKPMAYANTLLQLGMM
IDE act = human IDE activators in live cells, primary screen, fluorescence polarization, HEK cells, FAbeta-B substrate; Insulin-degrading enzyme (Homo sapiens), P14735; FAbeta-B cleavage; 0% vehicle, 100% cell-free pure enzyme wells; activation, % at 5.96 µM; 0.073% of 340,000 active; AID 493087, 2011;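 active means activation above the mean of all tested compounds plus 3 SD, set per screening campaign, cut at about 17% in these data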
Granule exo inh = LAMP-1 surface exposure blockers, TALL-104 cells – cell-based, flow cytometry, MLPCN library, primary screen; AID 651702, 2012; 0.66% of 360,000 active; TALL-104 LAMP-1 surface exposure; cells stimulated with thapsigargin and PMA; inhibition, % at 10 µM;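 active means inhibition above about 55%, limit read from the data; inconclusive means no clear call, values can overlap the other calls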
IDE cell inh = human IDE inhibitors in live cells, primary screen, fluorescence polarization, HEK cells, FAbetaB substrate; Insulin-degrading enzyme (Homo sapiens), P14735; AID 434962, 2010; inhibition, % at 5.59 µM; 0.41% of 320,000 active; FAbetaB cleavage;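 active means percent inhibition above the average of all tested compounds plus 3 SD, set per screening campaign, cut at about 16% in these data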;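 further: IDE supplied by intact live HEK cells; FP after avidin binding of uncleaved biotin substrate so inhibition keeps polarization high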
PP1 inh = PP1-alpha phosphatase inhibitors, primary screen, counter-screen for PP5 inhibitor project, biochemical, fluorescence, OMFP substrate, single point. AID 2235, 2010. Serine/threonine-protein phosphatase PP1-alpha catalytic subunit (Homo sapiens), P62136. inhibition, % at 6.7 µM. 0.9% of 320,000 active. purified PP1alpha;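 active means inhibition above the mean inhibition of all tested compounds plus 3 SD, computed separately for each screening campaign, cut at about 15% in these data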
SKKanGAS inh = S. pyogenes SKKanGAS growth inhibitors in kanamycin, primary screen, streptokinase expression inhibitor project, SKKanGAS strain, BacTiter-Glo luminescence; 6 h; inhibition, % at 7.5 µM; 1.3% of 300,000 active; AID 1662, 2009;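 active means mean replicate score, as percent of positive control median, at least 50; inconclusive means mean below 50 but one replicate at or above 50; inactive means mean and every replicate below 50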;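 further: strain carries kanamycin resistance gene driven by streptokinase promoter and grows in 40 µg/ml kanamycin; loss of luminescence reflects streptokinase promoter inhibition or plain growth inhibition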
IDE cell inh cf = human IDE inhibitors in live cells, confirmation, fluorescence polarization, HEK cells, FAbetaB substrate | shares compounds with IDE cell inh | FAbetaB cleavage | inhibition, % at 5.59 µM | 51% of 1,200 active | AID 435028, 2010;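 active means mean inhibition across triplicate wells above the cutoff set by the earlier primary insulin-degrading enzyme screen, cut at about 16% in these data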
HEK293 tox = cytotoxicity in HEK cells, cytotoxicity control for IDE inhibitor project, cell-based, luminescence; HEK293 cytotoxicity, ATP luminescence; shares compounds with IDE cell inh; 28% of 1,200 active; inhibition, % at 5.59 µM; in the data active means inhibition above about 22%
Numbers stand for hits; - = inactive; ? = inconclusive; . = no result given.

SMILES	PP5 primary	IDE act	Granule exo inh	IDE cell inh	PP1 inh	SKKanGAS inh	IDE cell inh cf	HEK293 tox
O=C(COC(=O)c1cccc(Cl)c1)Nc1cc(S(=O)(=O)N2CCOCC2)ccc1N1CCOCC1	.	-	-	.	.	.	.	.
COc1ccc(OC)c(NC(=O)c2cccnc2Sc2ccccc2)c1	-	-	-	-	-	-	.	.
CC1C/C(=C/c2cccn2C)C(=O)/C(=C/c2cccn2C)C1 (stereo not given)	-	-	-	38.9	-	-	94.4	22.9
COc1cc(/C=C2\SC(=S)N(CC(=O)O)C2=O)ccc1OC(=O)c1ccco1	-	-	-	24	-	-	107	-
CC[n+]1c(/C=C/C=C/N(C(C)=O)c2ccccc2)sc2cc(OC)ccc21	-	.	.	40.5	-	.	34.9	63.5
O=C(c1cc(S(=O)(=O)NCc2ccco2)ccc1Br)N1CCOCC1	-	-	-	-	-	.	.	.
CCOc1ccc(Nc2ccnc3cc(Cl)ccc23)cc1	-	-	-	17	-	-	-	36
Cc1cc(C(=O)N/N=C/c2ccc([N+](=O)[O-])cc2)c2ccccc2n1	-	-	-	-	-	-	.	.
O=C(NC1CCN(Cc2ccccc2)CC1)C1CCN(S(=O)(=O)c2cccc([N+](=O)[O-])c2)CC1	-	-	?	-	-	-	.	.
C#CCOCCOCCOCCNc1nc(N2CCN(C(=O)[C@H]([C@@H](C)CC)n3cc(CCCN=C(N)N)nn3)CC2)nc(N2CCN(C(=O)[C@H](CCCCN)n3cc(CCC(=O)O)nn3)CC2)n1	-	-	-	-	-	-	.	.
O=C(NC1CC1)c1cccc2c1C(=O)c1ccc(N3CCC(Cc4ccccc4)CC3)cc1S2(=O)=O	.	-	-	39.6	.	.	70.2	45.2
Cc1ccc(OCCSc2nnc(-c3ccncc3)n2C)cc1	-	-	-	35.7	-	.	-	-
CC(=O)c1sc(N/N=C\c2c(O)ccc3ccccc23)nc1C	-	-	-	23.3	-	49.9	38.7	38.5
O=C(c1ccc2ncsc2c1)N1CCN(c2nc3ccccc3s2)CC1	-	-	-	24.5	-	-	-	41.9
COc1cccc2sc(Nc3nc4ccc(NC(C)=O)cc4s3)nc12	-	-	-	24	-	-	-	117
COc1cc(/C=C/C(=O)c2ccc(NS(=O)(=O)c3ccc(C)cc3)cc2)cc(OC)c1O	-	-	-	26.6	-	-	55.9	44.7
COC(=O)c1ccc(NC(=S)NC(=O)c2cc(-c3ccccc3)nc3ccccc23)cc1	-	-	-	-	-	-	.	.
CCn1c(COc2ccccc2)nnc1SCC(=O)Nc1ccc(N2CCOCC2)cc1	-	-	-	-	-	-	.	.
CC1CN(C(=O)CCC(=O)NCc2ccccc2Cl)c2ccccc2S1 (stereo not given)	-	-	-	-	-	-	.	.
O=C(Nc1ccc(C2=NCCN2)cc1)c1ccc(Cl)c(C(=O)Nc2ccc(C3=NCCN3)cc2)c1	-	.	.	-	-	-	.	.
Cc1ccc2[nH]c3c(N4CCN(Cc5ccccc5)CC4)ncnc3c2c1	-	-	-	35.6	-	-	17.5	40.5
c1ccc(C[n+]2csc3ccccc32)cc1	-	-	-	26	-	-	-	-
O=C(Nc1ccccc1N1CCOCC1)c1cc2ccccc2o1	-	-	-	-	-	-	.	.
Fc1ccc2[nH]c3c(NCc4ccccc4)ncnc3c2c1	-	-	-	88.1	-	-	66.9	59.0
NC(=O)C1CCN(Cc2nc3cc(C(F)(F)F)ccc3c(=O)[nH]2)CC1	-	-	-	-	-	-	.	.
O=C(NCC(=O)N1CC=C(c2ccccc2)CC1)c1ccc(OC(F)F)cc1	.	-	-	18	.	.	-	55
COc1ccc(-c2cc(C3CCNCC3)[nH]n2)cc1	-	-	-	-	-	-	.	.
COc1ccc(S(=O)(=O)N2CCC(C(=O)NCCC(=O)NCc3cccnc3)CC2)cc1	.	.	-	.	.	.	.	.

Compound activity: PubChem, several laboratories
